We go through 13 compounds from PubChem BioAssay (NCATS).

One test has as its system CASKI. Description: Primary qHTS to identify gynecologic anti-cancer compounds using libraries of approved drugs and bioactive compounds (AID 1345084). Note: nearly all actives have a fitted effect of over 55% in size. Conditions: Gynecologic cancer cell panel viability, ATPlite luminescence, 48 h; series mostly up to 57.5 µM. A digest of the protocol:
(§1)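 ATP-based viability (ATPlite), 1,000 cells/well, 16 h pre-incubation, 48 h compound at 37 C, 5% CO2, 15 min RT before read.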
On the technique in general: qHTS replaces the single test concentration by a dilution series.

The next test relates to Es-2. The test is described as above. The conditions noted are these: Gynecologic cancer cell panel viability, ATPlite luminescence, 48 h; series mostly up to 57.5 µM. A digest of the protocol:
as §1
(In general: Cellular ATP, detected with luciferase, serves as a proxy for viable cell number.)

The subject of the next test is HeLa. The test is described as above. The conditions noted are these: Gynecologic cancer cell panel viability, ATPlite luminescence, 48 h; series mostly up to 57.5 µM. A digest of the protocol: as §1
The test system of the next test is Hek293T. Described as above. Conditions: Gynecologic cancer cell panel viability, ATPlite luminescence, 48 h, control line for the selectivity index; series mostly up to 57.5 µM. The procedure, abridged:
as §1

In another test the test system is JEG-3. The test is described as above. The conditions noted are these: Gynecologic cancer cell panel viability, ATPlite luminescence, 48 h; series mostly up to 57.5 µM. A digest of the protocol:
as §1

Another test relates to OV90. Described as above. The conditions noted are these: Gynecologic cancer cell panel viability, ATPlite luminescence, 48 h; series mostly up to 57.5 µM. The procedure, abridged:
as §1

The next test deals with PA-1. The test is described as above. Conditions: Gynecologic cancer cell panel viability, ATPlite luminescence, 48 h; series mostly up to 57.5 µM. A digest of the protocol:
as §1

A further test has as its system SKOV3. The description is as above. Conditions: Gynecologic cancer cell panel viability, ATPlite luminescence, 48 h; series mostly up to 57.5 µM. A digest of the protocol: as §1
The subject of another test is Tov-21-G. The description is as above. The conditions noted are these: Gynecologic cancer cell panel viability, ATPlite luminescence, 48 h; series mostly up to 57.5 µM. The procedure, abridged:
as §1

In another test the test system is Tov112D. The test is described as above. Conditions: Gynecologic cancer cell panel viability, ATPlite luminescence, 48 h; series mostly up to 57.5 µM. The procedure, abridged:
as §1

Test [1] can be described thus: Drug repurposing screens with cells derived from glioblastoma tumor samples (AID 1345199). Note: nearly all actives have a fitted effect of over 40% in size. The conditions noted are these: GBM patient neurospheres viability, ATP luminescence, 48 h. A digest of the protocol: (§2)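 Primary testing used CD133+ neurospheres from four GBM patients, seven concentrations, 48 h exposure and ATP-based viability; confirmation added three slower-growing patient lines.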

A further test deals with astro. Described as above. Conditions: viability, ATP luminescence, 48 h; series mostly up to 45.9 µM. A digest of the protocol: as §2
The mark [2] stands for this setting: at 46.1 µM (top of the series), tumour line C.
[3] abbreviates: at 45.9 µM (top of the series), tumour line B.
[4] abbreviates: at 45.9 µM (top of the series), tumour line D.

SMILES strings stand for the structures. Results filed as inconclusive are left out. Unmarked numbers belong to inactive results. Activity calls are given as the source filed them. Calls come from the whole dose curve; as a rule, active = well fitted curve in the direction sought with a large enough effect; inconclusive = small, poorly fitted or top-dose-only effect, or another doubt; inactive = no such curve, though single readings can be large; an effect the other way counts as inactive or inconclusive.
% is set by controls: 0 for no effect and ±100 for the full control effect; potency is the fitted concentration of half-maximal effect.

Take `CC(C)(OC1OC(CO)C(O)C(O)C1O)C1CCC(O)(CO)C2CC(O)C(C)(O)C2C1` (stereo not given): the Potency entry in the test on CASKI, in the test on Es-2, in the test with HeLa, in the test on Hek293T, with JEG-3 and with OV90 was “inactive” each time. In addition, the Potency entry with PA-1, in the test on SKOV3, in the test with Tov-21-G and in the test on Tov112D was “inactive” throughout.

With `CC1(C)CCCC2(C)C1C(O)C=C(CO)C2(O)C(=O)O` (stereo not given), the Potency result with CASKI, in the test with Es-2, with HeLa, in the test on Hek293T, with JEG-3 and with OV90 was “inactive” throughout. The Potency entry in the test on PA-1, in the test with SKOV3, in the test with Tov-21-G and in the test with Tov112D was “inactive” in each case.

With `CC(C)CC(=O)n1cc(C(N)=O)c(=O)cc1C(O)c1ccccc1` (stereo not given), the Potency result with CASKI, with Es-2, with HeLa, with Hek293T, with JEG-3 and with OV90 was “inactive” throughout. The Potency entry in the test on PA-1, with SKOV3, in the test with Tov-21-G and with Tov112D was “inactive” in each case.

In the case of `CCC/C=C/C(=O)O[C@H]1CC(C)(C)CC2[C@]13[C@H](O)O[C@@]21CCC2[C@@]4(C)CC[C@H](O[C@@H]5O[C@H](C(=O)O)[C@@H](O)[C@H](O[C@@H]6O[C@H](CO)[C@H](O)[C@H](O)[C@H]6O[C@@H]6O[C@@H](C)[C@H](O)[C@@H](O)[C@H]6O[C@@H]6OC[C@](O)(CO)[C@H]6O)[C@H]5O[C@@H]5O[C@H](CO)[C@H](O)[C@H](O)[C@H]5O)C(C)(C)C4CC[C@@]2(C)[C@]1(C)C[C@H]3OC(C)=O` (stereo not given in full), the activity change, negative = cytotoxicity in the test on CASKI is 2.37% [at 6.55 µM]; in the test on Es-2, 2.55% [at 6.55 µM]; in the test with HeLa it was -1.33% [at 6.55 µM]; in the test with Hek293T, -6.65% [at 6.55 µM]; in the test on JEG-3 it was -6.17% [at 6.55 µM]; with OV90, -0.93% [at 6.55 µM]. For the same compound, the activity change, negative = cytotoxicity in the test on PA-1 was -0.307% [at 6.55 µM]; in the test on SKOV3, 13% [at 6.55 µM]; in the test with Tov-21-G it was 0.0885% [at 6.55 µM]; in the test with Tov112D, 1.84% [at 6.55 µM].

Regarding `CCc1ccc2c(c1)N(CC(C)CN(C)C)c1ccccc1S2` (stereo not given), in [1] (setting [2]), the activity, negative = cell killing is 11.1%. Besides, the results for the Potency in test [1] (tumour line A) and in [1] (tumour line B) were 4470 nM (active) and 25100 nM (active), respectively.

On to `Nc1c(Br)cc(Br)cc1CNC1CCC(O)CC1` (stereo not given), for which the Potency entry in the test with Es-2, with HeLa, with Hek293T, in the test with JEG-3, with OV90 and in the test on PA-1 was “inactive” in each case. Further, the Potency entry with SKOV3, in the test with Tov-21-G, in the test on Tov112D and with astro was “inactive” in each case. The activity, negative = cell killing in test [1] (setting [3]) is -15.5%; in test [1] (setting [4]) it was -18.1%; in [1] (setting [2]), -10.6%. For the same compound, the Potency in [1] (tumour line A) was 14100 nM (active).

For `Cc1ccc(Sc2cncc3sc(C(N)=O)cc23)cc1`, the Potency result with Es-2, with HeLa, in the test on Hek293T, in the test with OV90, with PA-1 and in the test on SKOV3 was “inactive” throughout. In addition, the Potency entry in the test with Tov112D was “inactive”.

For `CC1=C(/C=C/C(C)=C/C=C/C(C)=C/CO)C(C)(C)CCC1`, the activity, negative = cell killing in test [1] (setting [3]) is -16.9%; in test [1] (setting [4]), -16.1%. In addition, the Potency in test [1] (tumour line A) is 31600 nM (active).

`C=CC1=C(C)C2=CC3=NC(=C(CC(=O)[O-])C4=NC(=C(C)C4=C([O-])[O-])C=c4[n-]c(c(C)c4CC)=CC1=N2)C(CCC(=O)[O-])C3C.[Cu+2].[Na+].[Na+].[Na+]` (stereo not given): the activity, negative = cell killing was -28% in test [1] (at 46 µM (top of the series), tumour line A) and 10.7% in [1] (setting [2]).

Turning to `Cc1nn(C)c2c1C(c1ccc(C(F)(F)F)cc1)C(C#N)=C(N)O2` (stereo not given), the Potency result in the test on CASKI, in the test with Es-2, with HeLa, in the test on Hek293T, with JEG-3 and in the test with OV90 was “inactive” each time. Moreover, the Potency entry in the test on PA-1, in the test on Tov-21-G and with Tov112D was “inactive” each time.

`C=C(C)C1CC2(CO)C(=CC1=O)CCC(O)C2C` (stereo not given): the Potency entry with CASKI, with Es-2, in the test on HeLa, in the test on Hek293T, in the test on JEG-3 and with OV90 was “inactive” in each case. The Potency result in the test with PA-1, in the test on Tov-21-G and in the test on Tov112D was “inactive” each time.

In the case of `C[C@]12C=CC(=O)N[C@@H]1CC[C@@H]1[C@@H]2CC[C@]2(C)[C@@H](C(=O)Nc3cc(C(F)(F)F)ccc3C(F)(F)F)CC[C@@H]12`, the activity, negative = cell killing in test [1] (setting [2]) was -29.8%.

Consider `Cc1nc2c(-c3cnc(N)nc3)nc(N3CCOCC3)nc2n1C(C)C`, for which the Potency is 1260 nM (active) with CASKI; 1580 nM (active) with HeLa; 708 nM (active) with Hek293T; 1120 nM (active) with OV90; 2000 nM (active) in the test on PA-1; 562 nM (active) in the test on SKOV3. Moreover, the Potency in the test with Tov-21-G is 631 nM (active).
